T1: RXRB 298-533 Hormone_recep (domain begin residue: 298, domain end residue: 533), P28702
T1 chain: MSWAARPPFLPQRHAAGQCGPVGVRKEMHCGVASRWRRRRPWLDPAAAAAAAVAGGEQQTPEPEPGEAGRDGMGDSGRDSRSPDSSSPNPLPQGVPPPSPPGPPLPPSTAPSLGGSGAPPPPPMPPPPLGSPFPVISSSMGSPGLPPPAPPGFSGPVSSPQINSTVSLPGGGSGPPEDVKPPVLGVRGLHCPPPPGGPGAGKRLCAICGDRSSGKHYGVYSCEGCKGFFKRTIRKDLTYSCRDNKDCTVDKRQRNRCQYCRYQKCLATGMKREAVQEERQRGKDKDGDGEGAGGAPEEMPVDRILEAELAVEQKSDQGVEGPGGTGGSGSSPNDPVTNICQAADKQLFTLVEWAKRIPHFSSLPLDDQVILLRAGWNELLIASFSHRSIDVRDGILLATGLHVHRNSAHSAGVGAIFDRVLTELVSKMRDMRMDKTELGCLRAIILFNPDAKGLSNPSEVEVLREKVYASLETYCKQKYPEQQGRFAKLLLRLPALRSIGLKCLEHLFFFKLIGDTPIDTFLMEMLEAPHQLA

T2: RBM17 298-401 RRM_1 (domain begin residue: 298, domain end residue: 401), Q96I25
T2 chain: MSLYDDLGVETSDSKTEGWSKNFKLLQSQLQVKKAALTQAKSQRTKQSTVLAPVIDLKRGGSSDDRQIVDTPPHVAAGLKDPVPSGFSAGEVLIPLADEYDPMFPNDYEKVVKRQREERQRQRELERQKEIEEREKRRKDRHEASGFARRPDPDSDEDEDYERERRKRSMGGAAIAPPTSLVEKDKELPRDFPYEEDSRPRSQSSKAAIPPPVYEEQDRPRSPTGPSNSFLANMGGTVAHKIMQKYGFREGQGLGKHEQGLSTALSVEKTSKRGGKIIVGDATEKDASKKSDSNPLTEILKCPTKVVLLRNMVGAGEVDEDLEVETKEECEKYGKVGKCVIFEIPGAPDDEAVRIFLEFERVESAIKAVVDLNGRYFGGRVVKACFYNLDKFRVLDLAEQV

T3: S100A11 5-105 S_100+EF-hand_1 (domain begin residue: 5, domain end residue: 105), P31949
T3 chain: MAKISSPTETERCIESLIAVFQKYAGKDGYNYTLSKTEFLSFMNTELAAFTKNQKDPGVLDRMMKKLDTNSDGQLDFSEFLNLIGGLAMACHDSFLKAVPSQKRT

T4: RARA 175-421 Hormone_recep (domain begin residue: 175, domain end residue: 421), P10276
T4 chain: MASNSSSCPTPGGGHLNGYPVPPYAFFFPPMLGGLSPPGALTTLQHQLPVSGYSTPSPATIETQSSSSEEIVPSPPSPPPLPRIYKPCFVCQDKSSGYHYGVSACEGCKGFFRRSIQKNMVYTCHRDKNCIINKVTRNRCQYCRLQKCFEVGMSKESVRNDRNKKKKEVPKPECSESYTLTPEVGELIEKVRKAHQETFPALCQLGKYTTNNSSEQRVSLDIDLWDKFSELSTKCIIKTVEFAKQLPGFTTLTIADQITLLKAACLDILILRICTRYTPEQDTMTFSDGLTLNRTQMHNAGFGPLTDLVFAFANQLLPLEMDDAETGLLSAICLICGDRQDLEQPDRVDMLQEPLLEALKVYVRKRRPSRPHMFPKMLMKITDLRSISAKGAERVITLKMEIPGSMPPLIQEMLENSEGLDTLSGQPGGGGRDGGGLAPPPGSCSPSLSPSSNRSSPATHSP

T5: RARG 183-417 Hormone_recep (domain begin residue: 183, domain end residue: 417), P13631
T5 chain: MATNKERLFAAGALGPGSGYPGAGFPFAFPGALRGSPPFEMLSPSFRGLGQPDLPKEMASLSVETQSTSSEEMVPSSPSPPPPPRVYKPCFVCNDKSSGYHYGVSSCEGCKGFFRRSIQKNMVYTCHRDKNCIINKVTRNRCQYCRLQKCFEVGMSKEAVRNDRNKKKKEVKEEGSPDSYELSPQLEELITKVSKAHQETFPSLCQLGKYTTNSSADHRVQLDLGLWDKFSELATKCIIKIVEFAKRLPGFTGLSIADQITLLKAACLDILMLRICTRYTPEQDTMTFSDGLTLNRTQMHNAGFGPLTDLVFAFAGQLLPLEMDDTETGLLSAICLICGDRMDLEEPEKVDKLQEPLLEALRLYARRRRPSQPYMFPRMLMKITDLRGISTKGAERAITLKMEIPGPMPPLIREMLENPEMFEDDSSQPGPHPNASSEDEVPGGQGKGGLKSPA

T6: RORB 212-470 Hormone_recep (domain begin residue: 212, domain end residue: 470), Q92753
T6 chain: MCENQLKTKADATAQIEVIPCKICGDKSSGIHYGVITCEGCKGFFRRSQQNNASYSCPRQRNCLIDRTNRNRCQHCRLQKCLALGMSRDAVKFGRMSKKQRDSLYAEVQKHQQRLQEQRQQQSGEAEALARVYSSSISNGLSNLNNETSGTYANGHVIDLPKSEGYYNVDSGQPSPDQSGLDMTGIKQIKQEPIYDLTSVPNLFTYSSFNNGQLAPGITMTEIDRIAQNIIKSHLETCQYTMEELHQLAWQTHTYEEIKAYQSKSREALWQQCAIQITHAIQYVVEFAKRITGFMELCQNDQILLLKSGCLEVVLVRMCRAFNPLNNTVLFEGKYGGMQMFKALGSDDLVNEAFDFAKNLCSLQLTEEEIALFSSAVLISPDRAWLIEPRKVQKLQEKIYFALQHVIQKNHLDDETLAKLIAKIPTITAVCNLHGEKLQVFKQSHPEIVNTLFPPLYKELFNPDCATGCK

Chain of RANBP1 39-170 Ran_BP1 (domain begin residue: 39, domain end residue: 170), P43487 (P43487 whole entry): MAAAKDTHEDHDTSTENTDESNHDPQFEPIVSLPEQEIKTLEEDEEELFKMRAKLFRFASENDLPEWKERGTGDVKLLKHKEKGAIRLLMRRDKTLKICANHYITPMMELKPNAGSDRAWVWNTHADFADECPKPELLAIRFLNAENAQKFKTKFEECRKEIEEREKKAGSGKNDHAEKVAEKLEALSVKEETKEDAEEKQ
Chain of RPA1 2-121 Rep-A_N (domain begin residue: 2, domain end residue: 121), P27694 (P27694 whole entry, the tested form may be a part): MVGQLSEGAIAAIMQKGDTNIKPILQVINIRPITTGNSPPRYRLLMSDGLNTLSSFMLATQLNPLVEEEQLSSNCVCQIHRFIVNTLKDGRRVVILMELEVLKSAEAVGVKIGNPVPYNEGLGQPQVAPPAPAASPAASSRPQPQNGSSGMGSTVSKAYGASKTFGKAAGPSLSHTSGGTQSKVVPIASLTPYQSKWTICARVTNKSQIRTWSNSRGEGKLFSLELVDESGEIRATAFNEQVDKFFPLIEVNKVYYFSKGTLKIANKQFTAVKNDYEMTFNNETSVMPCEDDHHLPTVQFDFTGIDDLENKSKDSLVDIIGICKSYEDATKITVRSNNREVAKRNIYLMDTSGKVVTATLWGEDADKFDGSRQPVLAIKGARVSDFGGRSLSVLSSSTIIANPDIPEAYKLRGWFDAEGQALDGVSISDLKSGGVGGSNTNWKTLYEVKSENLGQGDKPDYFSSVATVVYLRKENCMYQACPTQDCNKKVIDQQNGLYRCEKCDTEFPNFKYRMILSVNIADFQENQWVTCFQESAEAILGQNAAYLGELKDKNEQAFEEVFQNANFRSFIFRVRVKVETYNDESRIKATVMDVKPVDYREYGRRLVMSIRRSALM
Chain of RBBP5 2-538 WD40 (domain begin residue: 2, domain end residue: 538), Q15291 (Q15291 whole entry): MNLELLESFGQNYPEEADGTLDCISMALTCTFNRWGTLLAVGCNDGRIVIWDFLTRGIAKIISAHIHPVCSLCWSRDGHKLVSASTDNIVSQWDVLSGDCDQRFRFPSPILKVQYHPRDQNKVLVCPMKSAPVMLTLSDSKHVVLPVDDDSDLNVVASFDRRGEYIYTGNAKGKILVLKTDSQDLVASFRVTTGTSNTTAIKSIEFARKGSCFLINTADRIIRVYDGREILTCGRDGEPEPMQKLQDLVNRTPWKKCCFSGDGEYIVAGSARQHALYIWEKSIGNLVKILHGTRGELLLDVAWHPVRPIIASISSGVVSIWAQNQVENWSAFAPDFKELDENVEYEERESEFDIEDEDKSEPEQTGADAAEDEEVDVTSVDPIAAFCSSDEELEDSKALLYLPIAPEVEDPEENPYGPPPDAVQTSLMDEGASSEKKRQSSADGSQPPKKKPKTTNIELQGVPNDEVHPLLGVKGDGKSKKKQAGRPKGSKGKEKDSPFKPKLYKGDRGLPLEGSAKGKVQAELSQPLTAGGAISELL
Chain of SETD1A 2-220 RRM_1 (domain begin residue: 2, domain end residue: 220), O15047 (O15047 whole entry): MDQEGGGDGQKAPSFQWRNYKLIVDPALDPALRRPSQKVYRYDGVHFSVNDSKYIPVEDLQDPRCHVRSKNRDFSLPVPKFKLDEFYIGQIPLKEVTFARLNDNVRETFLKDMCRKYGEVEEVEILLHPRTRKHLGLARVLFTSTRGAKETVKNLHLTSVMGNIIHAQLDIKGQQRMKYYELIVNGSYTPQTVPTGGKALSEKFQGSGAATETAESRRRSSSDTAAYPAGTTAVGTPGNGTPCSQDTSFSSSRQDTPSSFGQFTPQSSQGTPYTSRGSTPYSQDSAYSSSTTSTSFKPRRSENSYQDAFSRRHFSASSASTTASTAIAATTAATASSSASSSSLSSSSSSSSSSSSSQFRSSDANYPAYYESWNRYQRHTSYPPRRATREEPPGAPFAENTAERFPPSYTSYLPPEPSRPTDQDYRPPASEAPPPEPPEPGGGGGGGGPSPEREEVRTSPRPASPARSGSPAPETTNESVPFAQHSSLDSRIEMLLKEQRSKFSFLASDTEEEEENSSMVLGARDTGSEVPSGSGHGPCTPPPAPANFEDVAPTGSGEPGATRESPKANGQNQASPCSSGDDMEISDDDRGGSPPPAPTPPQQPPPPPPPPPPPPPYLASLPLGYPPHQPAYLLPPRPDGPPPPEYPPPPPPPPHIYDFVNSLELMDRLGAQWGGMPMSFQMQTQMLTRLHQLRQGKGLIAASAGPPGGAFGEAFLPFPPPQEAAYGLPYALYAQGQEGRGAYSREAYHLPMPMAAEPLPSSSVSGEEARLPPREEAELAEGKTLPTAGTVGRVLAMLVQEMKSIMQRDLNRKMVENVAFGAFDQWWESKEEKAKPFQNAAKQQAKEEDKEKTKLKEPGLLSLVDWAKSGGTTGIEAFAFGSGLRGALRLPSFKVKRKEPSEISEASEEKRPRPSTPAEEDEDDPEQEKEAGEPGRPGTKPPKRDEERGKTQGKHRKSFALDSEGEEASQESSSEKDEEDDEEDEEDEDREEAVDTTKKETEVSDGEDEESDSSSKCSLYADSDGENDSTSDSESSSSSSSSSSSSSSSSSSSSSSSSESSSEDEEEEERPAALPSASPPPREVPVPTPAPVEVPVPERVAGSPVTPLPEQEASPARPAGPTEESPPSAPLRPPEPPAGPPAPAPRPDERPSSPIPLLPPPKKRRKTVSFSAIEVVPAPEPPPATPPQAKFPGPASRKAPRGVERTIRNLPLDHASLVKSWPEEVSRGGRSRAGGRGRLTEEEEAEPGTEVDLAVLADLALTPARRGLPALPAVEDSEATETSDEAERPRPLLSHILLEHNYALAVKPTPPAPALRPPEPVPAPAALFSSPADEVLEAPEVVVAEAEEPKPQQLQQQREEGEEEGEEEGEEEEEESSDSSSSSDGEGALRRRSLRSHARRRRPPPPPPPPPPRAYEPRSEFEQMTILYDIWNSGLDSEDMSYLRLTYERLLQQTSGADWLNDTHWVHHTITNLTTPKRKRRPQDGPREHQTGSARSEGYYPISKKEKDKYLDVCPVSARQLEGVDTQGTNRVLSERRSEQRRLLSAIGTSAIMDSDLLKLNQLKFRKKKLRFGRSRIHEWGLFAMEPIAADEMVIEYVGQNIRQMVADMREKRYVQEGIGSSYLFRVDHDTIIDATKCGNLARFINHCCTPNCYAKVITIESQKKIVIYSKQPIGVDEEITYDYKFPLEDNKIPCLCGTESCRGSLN

The first assay addresses RPA1 2-121 Rep-A_N (domain begin residue: 2, domain end residue: 121), P27694. Put plainly: phage ELISA signal ratio (GST-PRM binding over GST background); higher = stronger binding of peptide-phage to the PRM. The procedure, abridged:
(§1)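 Approximately 48 individual clones from selection rounds 4 and 5 were tested by phage ELISA, and those scoring positive were sequenced. They came from five rounds of selecting an M13 phage library of randomized, cysteine-free, glycine-flanked hexadecapeptides on the gene-8 major coat protein against human peptide recognition domains fused to the C-terminus of glutathione S-transferase (GST) in 96-well plates. Each figure in the table is the ELISA signal on the GST-domain fusion relative to the signal on GST alone.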
(In general: In an ELISA, binding on a coated surface is turned into a signal by an enzyme label.)
In the case of EEMPWYFIEDWEMEMY, the “phage ELISA signal ratio” value was determined as 10.6.

With TDMEYWEPFTDEELSM, the “phage ELISA signal ratio” value came out at 10. The same measure, in the same setting: the value for VWEDWTYMEDWEMMVF was 14.3. For WELSDYTLIQAYDQIM, the “phage ELISA signal ratio” value came out at 13.8. As to YIQDWEMMDVWNTLVG, the “phage ELISA signal ratio” value amounted to 18. YIHDWEMFEHWENLWG: the “phage ELISA signal ratio” value was 9.27.

As to VSWWDDGLVYDWMSEF, the “phage ELISA signal ratio” value came to 16.5.

In the case of YVTDLEMIETWNKFIN, the “phage ELISA signal ratio” value is 16.4. For MWGGEDDLVQAWLEQF, the “phage ELISA signal ratio” value was found to be 9.46. Consider YYVLDSEMETIWQSIL, for which the “phage ELISA signal ratio” value came to 15.3. As for EVEDMQWLEENWLVFW, the “phage ELISA signal ratio” value came out at 12.

In a further assay the target is T1, RXRB 298-533 Hormone_recep (domain …. The description is as above. The procedure, abridged:
as §1
Consider ESNEMWEWVMNQAHVW, for which the “phage ELISA signal ratio” value worked out at 11.2. As to LDHMNWPEHDWLWATM, the “phage ELISA signal ratio” value was found to be 16.1. As for IEQAELIWMEYKKQTK, the “phage ELISA signal ratio” value was 6.73.

On to TPTDTAESIWEMYKKM, for which the “phage ELISA signal ratio” value stood at 28.

For the molecule YPEHQWLEQHMFQTVQ, the “phage ELISA signal ratio” value stood at 14.3.

The next assay concerns the target RANBP2 1184-1310 Ran_BP1 (domain begin residue: 1184, domain end residue: 1310). The assay is described as above. The procedure, abridged: as §1
Turning to WADEWEAPFVWKMQEV, the “phage ELISA signal ratio” value was 3.11. Take NDEWDHPFTFNPGVPP: the “phage ELISA signal ratio” value was determined as 5.9. The same measure, in the same setting: as for DEELWAAPFTWGPVLE, the figure is 4.84; as for SKMDEWPPEPWELMKL, 4.23. For QKVHPWDDWDSPFMWF, the “phage ELISA signal ratio” value worked out at 12.9. On the same count and under the same terms, the value for WQSWDDWDRPMHPMEN was 6.6.

For the next assay, the target named is SETD1A 2-220 RRM_1 (domain begin residue: 2, domain end residue: 220), O15047. The assay is described as above. The essentials:
as §1
In the case of HMAWDVIWDNIYLADS, the “phage ELISA signal ratio” value is 4.42.

With YNFPMDWDQIPITWPQ, the “phage ELISA signal ratio” value was determined as 6.17.

Another assay has as its target T2, RBM17 298-401 RRM_1 (domain begin …. The assay is described as above. The essentials: as §1
Regarding YRWDRQPSQEAVSSKY, the “phage ELISA signal ratio” value was 4.04. The same measure, in the same setting: the value for AQMAPRWDQMQPVMVE was 5.16.

The next assay deals with RPA2 202-270 RPA_C (domain begin residue: 202, domain end residue: 270), P15927. The assay is described as above. The essentials: as §1
Chain of RPA2 202-270 RPA_C (domain begin residue: 202, domain end residue: 270), P15927 (P15927 whole entry): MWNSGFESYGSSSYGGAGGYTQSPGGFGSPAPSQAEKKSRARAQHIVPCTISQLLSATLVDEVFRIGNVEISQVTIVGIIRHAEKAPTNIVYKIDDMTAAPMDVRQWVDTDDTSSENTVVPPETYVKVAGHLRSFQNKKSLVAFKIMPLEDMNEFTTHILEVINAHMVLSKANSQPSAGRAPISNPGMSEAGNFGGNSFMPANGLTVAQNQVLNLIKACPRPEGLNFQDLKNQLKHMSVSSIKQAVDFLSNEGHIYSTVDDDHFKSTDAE
For the molecule WQWNGVWPDIIWVQVE, the “phage ELISA signal ratio” value was 7.24.

Another assay concerns the target RANBP2 2924-3050 Ran_BP1 (domain begin residue: 2924, domain end residue: 3050). The description is as above. The procedure, abridged: as §1
As to LSTDFLQMEHFWNQQF, the “phage ELISA signal ratio” value came out at 3.07. For FDVPLPLEHDWWTSWV, the “phage ELISA signal ratio” value was found to be 3.39. As to EWDWPSDHSWWEYIQH, the “phage ELISA signal ratio” value worked out at 8.48. For FDPLWMALPEDKVHEM, the “phage ELISA signal ratio” value turned out to be 3.06. For QDWWETALPQEPWHVV, the “phage ELISA signal ratio” value is 22.7. Consider QYMLMSLPEDDWATPH, for which the “phage ELISA signal ratio” value came out at 4.31. As for EFDAMQAHWNVLHPEG, the “phage ELISA signal ratio” value amounted to 8.19.

The next assay deals with T3, S100A11 5-105 S_100+EF-hand_1 (domain …. The description is as above. The essentials: as §1
MEQWWHGEDIMWHWWE: the “phage ELISA signal ratio” value was determined as 3.64.

For the molecule YWTWDDFQEMFLRLER, the “phage ELISA signal ratio” value turned out to be 4.97.

A further assay has as its target RANBP1 39-170 Ran_BP1 (domain begin residue: 39, domain end residue: 170), P43487. The assay is described as above. The essentials: as §1
As for WGQMPLPVDMPETWNF, the “phage ELISA signal ratio” value was found to be 21. DHGWWMLNSNFLPVVP: the “phage ELISA signal ratio” value was 9.28.

With PTEAEWGIWHDLPDYE, the “phage ELISA signal ratio” value was 10.1. As for PQWWHNMPALPDDIIH, the “phage ELISA signal ratio” value amounted to 14.7.

As for WEWSPLPPDVETFSQI, the “phage ELISA signal ratio” value stood at 15.9. The same measure, in the same setting: as for DMEQWWMELPQVPMYA, the figure is 23.1. As to IDSYEHHSTGMVPLPD, the “phage ELISA signal ratio” value stood at 26.3. As to WMMTLPPDMPGEWQVV, the “phage ELISA signal ratio” value was 11.

As for QAVVPWQMPLPDWIVS, the “phage ELISA signal ratio” value is 18.4. Still for that read-out and setting: the value for PPLPPDKNDWHVEYMP was 15.6. Take MGYWDYLPPVPGETWG: the “phage ELISA signal ratio” value came out at 15.4.

In the case of TEIALPWPDRAERAYL, the “phage ELISA signal ratio” value came out at 16.3. For QEFWERYTIPMWVDSF, the “phage ELISA signal ratio” value came out at 13.7.

The next assay has as its target T4, RARA 175-421 Hormone_recep (domain …. The description is as above. The procedure, abridged:
as §1
As to RQSQLQMWIWDATQDE, the “phage ELISA signal ratio” value is 3.71. Still for that read-out and setting: the value for SQIQRYIDEAMTHQST was 13.4; that for GAWDWQLDQLLMQYLE was 4.72; that for WPEYMSWDDAYWMTML was 4.17.

In another assay the target is T5, RARG 183-417 Hormone_recep (domain …. The description is as above. The procedure, abridged: as §1
Turning to PYGPFKSFEYMDIQRT, the “phage ELISA signal ratio” value was found to be 26.7.

The next assay has as its target T6, RORB 212-470 Hormone_recep (domain …. The description is as above. The essentials:
as §1
Turning to WEHHGWWTFWEEAPEQ, the “phage ELISA signal ratio” value is 4.7.

In a further assay the target is RBBP5 2-538 WD40 (domain begin residue: 2, domain end residue: 538), Q15291. The assay is described as above. The procedure, abridged:
as §1
Take IFYWDFESQTWTMSAP: the “phage ELISA signal ratio” value worked out at 3.49. On the same count and under the same terms, as for QIEYWNSMEQTWVQSQ, the figure is 9.82.
